From PubChem
An excerpt weighted towards active compounds, which were near 1.4% of everything screened.
HSV replic up – increases HSV replication in cells. 0.005% of 220,000 active. maximum fold increase. AID 1956. HSV replication augmentation in cells, fold increase; in the data active = maximum fold increase above about 1.5; tested in PC3 cells
TNF death inh – TNF-alpha cell death inhibition in Jurkat FADD-/- cells. activation (protection from cell death), % at 10 µM. Jurkat FADD-/- TNF necroptosis rescue, ATP luminescence, 24 h; 0 = TNF only, 100 = no-TNF cells. 0.068% of 220,000 active;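 active = activation, meaning protection from cell death, of at least 50% relative to plate controls; inactive = activation below 50%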;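 also: necroptosis triggered by 40 ng/mL TNF-alpha added together with compound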
V-ATPase pHluor – regulators of yeast V-ATPase proton transport | 0.37% of 350,000 active | S. cerevisiae, pHLuorin cytosolic pH fluorescence | AID 504577 | response, % at 10 µM; in the data active = response mostly above about 7.3%, no sharp cut-off; inactive = mostly below about 5.4%; also: actives read high
Wee1 degr inh – blocks degradation of human Wee1 kinase. P30291. HeLa Luc-Wee1K328M stability, luciferase luminescence; 100% = proteasome inhibitor MG132 effect. reporter increase, % at 5 µM. 1.2% of 220,000 active;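 active = activation above the mean of all tested compounds plus 3 SD, set per screening run, cut at about 8.8% in these data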;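 also: cells exposed to compound for 20 h before luminescence read; 0% = DMSO alone and 100% = MG132 at 30 µM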
Target sequence (P30291 whole entry K328M): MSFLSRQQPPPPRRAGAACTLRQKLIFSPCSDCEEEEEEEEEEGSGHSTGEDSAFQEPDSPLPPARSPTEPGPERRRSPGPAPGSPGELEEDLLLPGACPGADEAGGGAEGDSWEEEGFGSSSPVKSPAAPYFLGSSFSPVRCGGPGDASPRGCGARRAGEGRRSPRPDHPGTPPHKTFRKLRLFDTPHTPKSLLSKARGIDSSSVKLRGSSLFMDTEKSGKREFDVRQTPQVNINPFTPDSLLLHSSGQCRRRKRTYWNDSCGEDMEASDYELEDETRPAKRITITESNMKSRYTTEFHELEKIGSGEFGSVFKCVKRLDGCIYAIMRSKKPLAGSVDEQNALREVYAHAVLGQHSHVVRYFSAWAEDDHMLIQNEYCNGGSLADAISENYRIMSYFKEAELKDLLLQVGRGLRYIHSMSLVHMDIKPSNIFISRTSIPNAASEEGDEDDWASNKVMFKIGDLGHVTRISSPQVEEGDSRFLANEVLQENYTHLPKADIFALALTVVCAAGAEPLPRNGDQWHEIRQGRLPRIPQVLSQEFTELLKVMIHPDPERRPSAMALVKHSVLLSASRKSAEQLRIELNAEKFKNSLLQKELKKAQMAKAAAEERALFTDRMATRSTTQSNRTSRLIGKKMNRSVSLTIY
zVAD death inh – blocks zVAD induced death of L929 cells; viability rescue, % at 10 µM; AID 1377; 0.38% of 220,000 active; L929 zVAD necroptosis rescue, ATP luminescence, 24 h; with zVAD 60 µM;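 active = activation, scaled between plate controls, above about 75%, limit read from the data; inactive = activation under that limit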;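 also: 0% = zVAD with DMSO and 100% = DMSO alone without zVAD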
Wee1 degr conf – human Wee1 degradation inhibition, confirmation; shares compounds with Wee1 degr inh; HeLa Luc-Wee1K328M degradation, luminescence; vehicle 0%, proteasome-blocked wells 100%; activation, % at 5 µM; 4% of 1,100 active; in the data active = activation above about 8.9%
An asterisk follows results filed as active; i = inactive; · = no result given.

SMILES	HSV replic up	TNF death inh	V-ATPase pHluor	Wee1 degr inh	zVAD death inh	Wee1 degr conf
CC(C)(C)[C@H]1C=C(C(=O)NCc2ccccc2)O[C@@H](OCCCCO)C1	i	·	8	·	·	·
CCCCNS(=O)(=O)c1ccc2nc(-c3cccnc3)cc(C(=O)NC(C)C)c2c1	·	2	0	19*	·	-1
CC(C)N(Cc1ccccc1)C(=O)COc1ccccc1	·	·	1	·	·	·
c1ccc(C(c2ccccc2)N2CCN(c3nc4ccccc4n4cnnc34)CC2)cc1	i	-7	·	11*	10	1
O=C(NC1CCCCC1)NC1CC2CCC(C1)N2C(=O)NC1CCCCC1 (stereo not drawn)	i	0	·	15*	4	-1
CC(C)(C)c1ccc(C2(C)NC(=O)N(CC(=O)Nc3ccc4c(c3)OCO4)C2=O)cc1 (stereo not drawn)	i	-1	-4	14*	-1	3
Cc1ccccc1OCc1nc2ccccc2c(=O)n1/N=C/c1cn[nH]c1-c1ccccc1	i	-1	-1	11*	3	6
Cc1ccccc1NS(=O)(=O)c1ccc(C(=O)NCC2CCCO2)cc1 (stereo not drawn)	·	·	0	·	·	·
CCCCn1c(N)c(N(CC)C(=O)CSc2nnc(-c3ccco3)n2CC)c(=O)[nH]c1=O	·	·	-4	·	·	·
O=C(CNC(=O)c1cccc(F)c1)OCC(=O)N1CCCCC1	i	1	-8	15*	0	0
COCCOc1cnn(-c2cc(Oc3ccc(C)cc3)ncn2)c(=O)c1Cl	i	-1	-2	12*	0	4
COc1cccc(N(CC(=O)N/N=C(\C)c2cccs2)S(C)(=O)=O)c1	i	1	-1	38*	0	4
CCOC(=O)c1c[nH]n2c(=S)ncnc12	·	·	-2	·	·	·
FC(F)(F)c1ccccc1NC(=S)Nc1ccccc1	·	·	0	·	·	·
Cc1cc(-c2cn3ccccc3n2)c(C)n1-c1ccccc1	i	0	0	-2	-1	·
CC(C)c1ccc(/C=N/NC(=O)c2cccc(Cl)c2)cc1	i	-5	1	14*	3	6
CCC/C=C/c1ccc(CN2C(CC(C)C)C(=O)N(Cc3cn(CCC4OCCCO4)nn3)CCS2(=O)=O)cc1 (stereo not drawn)	·	·	0	·	·	·
CCOC(=O)CSc1nc(-c2ccncc2)ccc1C#N	i	-1	0	14*	0	2
CN(c1nc2nonc2nc1NC1CC1)C1CCOC1 (stereo not drawn)	i	0	-2	-2	0	·
S=C(NC1CCCCC1)N1CCCCC1	i	0	-2	0	0	·
Clc1ccc(/C=C\c2nccc3c2[nH]c2ccccc23)cc1	i	1	-1	12*	4	1
CC(=O)Nc1cccc(-c2cn3ccccc3n2)c1	i	-1	-4	11*	0	-2
Fc1cccc(/C=N/Nc2ccc3ccccc3n2)c1	i	5	-1	3	1	·
COc1ccc(/C=N/NC(=O)CN(C2=NS(=O)(=O)c3ccccc32)c2ccccc2)cc1OC	i	2	-4	1	1	·
CCCCN(C)CCCNC(=O)CS(=O)Cc1nc(-c2ccc(OC)c(OC)c2)oc1C (stereo not drawn)	i	0	-1	13*	0	0
SMILES	HSV replic up	TNF death inh	V-ATPase pHluor	Wee1 degr inh	zVAD death inh	Wee1 degr conf
COc1ccc(/C=C/C(=O)NC(=S)NNC(=O)c2cnccn2)cc1	i	-14	5	-1	13	·
COc1cccc(CC(=O)Nc2nc3ccccc3[nH]2)c1	i	1	-1	12*	3	1
Oc1cccc2ccc(N3CCOCC3)nc12	·	·	-1	·	·	·
Cc1cc(-c2ccccc2C(=O)NC2CCCCC2)on1	i	3	-6	1	0	·
CC(Cc1cccnc1)NC(=O)CCc1nnc(-c2ccccc2)o1 (stereo not drawn)	i	-1	-2	19*	2	4
CC(C)c1nnc(NC(=O)COc2ccccc2[N+](=O)[O-])s1	i	1	-3	23*	-1	-1
Cc1ccc(NS(=O)(=O)c2ccc(NC(=O)c3ccccc3C(=O)O)cc2)cc1C	·	·	0	·	·	·
BrC(/C=N/N1CCN(Cc2ccccc2)CC1)=C/c1ccccc1	i	-4	0	23*	0	2
COc1ccc(/C=C/C(=O)NC(=S)NNC(=O)c2cccnc2)cc1	i	1	2	17*	0	-2
Cc1nc([N+](=O)[O-])cn1CC(O)c1ccc(F)cc1 (stereo not drawn)	i	3	8	1	0	·
CC1CC(C)CN(CC(=O)NC(c2ccccc2)c2ccccc2)C1 (stereo not drawn)	i	2	-3	12*	0	1
O=C(NCc1cccs1)C1CCC(CNS(=O)(=O)c2ccccc2)CC1 (stereo not drawn)	i	1	1	12*	4	1
CC(C)NC(=O)c1ccccc1NC(=O)C(C)Oc1ccccc1 (stereo not drawn)	i	2	-1	-1	5	·
O=C(Nc1ccn(CCCNC2CCN(Cc3ccccc3)CC2)c(=O)n1)OCc1ccccc1	·	·	1	·	·	·
O=S(=O)(c1ccc(N2CCCCCC2)nc1)N1CCCC1	i	2	-2	13*	2	0
CCCn1c(SC(C)C(=O)N2CCOCC2)nc2ccc(Br)cc2c1=O (stereo not drawn)	·	·	3	·	·	·
Cc1ccc2nc3c(cc(C(=O)NCCCn4ccnc4)n3C)c(=O)n2c1	i	0	-7	23*	11	2
CC(=O)NC(Cc1ccccc1F)C(=O)NC1CCN(S(=O)(=O)c2ccccc2)CC1 (stereo not drawn)	·	·	-3	·	·	·
CN(CC(=O)Nc1ccccc1Cl)C(=O)C1CCN(C(=O)c2ccc(Cl)cc2)CC1	·	·	-3	·	·	·
O=C(CCC1CCCC1)N1CCC(N2CCCCCC2)CC1	i	1	4	12*	-1	3
COc1ccc(Cn2c(=O)cc(N)n(-c3ccccc3C)c2=O)cc1	i	-11	2	6	0	·
CCOC(=O)c1ccc(/C=C2/C=C(c3ccccc3)N(c3ccc(Cl)c(C(=O)O)c3)C2=O)cc1	i	-7	0	-2	1	·
CCN(CC)CCN(C(=O)c1ccc(CN2CCCCC2)o1)C(C(=O)NC1CCCCC1)c1ccc(F)cc1 (stereo not drawn)	i	3	1	11*	0	-2
CCOC(=O)Nc1ccc2nc(Sc3ccc(Cl)cc3)sc2c1	i	-7	3	4	1	·
O=C1OCC2=C1C(c1ccc(Cl)cc1)CC(=O)N2c1ccc(F)cc1 (stereo not drawn)	i	1	-4	14*	0	2
COc1ccccc1N1CCN(/N=C/C=C\c2ccco2)CC1	i	-1	3	24*	0	2
